In general, inhibition refers to the relative decrease from the control value, in per cent.

This passage reports inhibition results from PubChem BioAssay.

Values without a mark were called inactive. Calls of active or inactive are those of the source.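 How the source made its calls: active means inhibition above 50%; inactive means the rest.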

This experiment can be described thus: HepG2 cytotoxicity, primary screen, cytotoxicity control for P. falciparum antimalarial project, cell-based, ATP luminescence (AID 2303).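 Further: 0% = DMSO wells and 100% = digitonin-killed cells.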 Particulars: HepG2 viability, 24-48 h, at 10 µM, active compounds read high.
`COc1ccc2nccc([C@@H](O)CN3CCC(NCc4cc5cc(C)ccc5s4)CC3)c2c1`: the inhibition is 13%.
The figure for `COc1ccccc1N1CCN(C(C(=O)NCc2ccc(C)cc2)c2ccc(C)cc2)CC1` (stereo not given) is 12%; for `CNCCNCc1cccc(-c2ccc(-c3nc4ccccc4[nH]3)s2)c1` it is 8%; for `COc1ccccc1C1CCN(CCCCNC(=O)c2ccc(NC(=O)c3ccc(Cl)cc3)cc2)CC1` it is 21%.
For `CN(C)CC(O)C(c1ccccc1)c1cccc(Br)c1` (stereo not given) the value was 22%.
In the case of `CC(C)N1CCN(C(CN2CCN(CCCOc3ccc(-c4ccccc4)cc3)CC2)c2ccc(F)cc2)CC1` (stereo not given), the inhibition was 100% (active).
The figure for `CN1CCN(Cc2nc(-c3ccc4c(Nc5ccc(Oc6ccccc6)cc5)ccnc4c3)cs2)CC1` is 15%; for `CCN(CC)CC#Cc1ccc2[nH]c(C)c(Cl)c(=O)c2c1` it is 11%.
The figure for `O=S(=O)(NC1CCCCN(Cc2ccccc2O)C1)c1ccc(C(F)(F)F)cc1` (stereo not given) is 1%; for `NC1=NC2(CCCCC2)N(OCCCOc2cccc3ccccc23)C(N)=N1` it is 67% (active).
For the molecule `Cc1cc(C(F)(F)F)nn1-c1ccc(NC(=O)c2ccco2)cc1`, the inhibition is 14%.
For `NS(=O)(=O)NCCCN1CCN(c2ccccc2)CC1` the value was 2%.
Regarding `CC(C)(C)c1ccc(-c2cc3c(ccc4nc(N)nc(N)c43)[nH]2)cc1`, the inhibition was 100% (active).
In the case of `COc1ccccc1CCNc1nc(C)cc(NCCC(=O)NCCOc2ccccc2)n1`, the inhibition is 11%.
Take `CCOc1cc(C)ccc1N(C1CCN(CCCCNC(=O)c2ccc(-c3ccc(C(F)(F)F)cc3)cc2)CC1)S(=O)(=O)c1ccccc1`: the inhibition was 14%.
Consider `Cc1ccc(NC(=O)N2CCCN(CCCCCNC(=O)/C=C/c3ccc(Cl)c(Cl)c3)CC2)cc1C`, for which the inhibition was 62% (active).
The figure for `NCc1cccc(-c2ccccc2CNC2CCN(Cc3ccccc3)CC2)c1` is -3%.
For `CCc1cc(=O)[nH]c(-n2nc(C)cc2NC(=O)CC(c2ccccc2)c2ccccc2)n1` the value was 37%; for `COc1ccc2nccc([C@@H](O)CN3CCC(NC(=O)Cc4cc5ccccc5s4)CC3)c2c1`, 16%.
For `COc1ccc(C)cc1NC(=O)CSc1nc2cccnc2n1C1CCCCC1` the value was 14%; for `CC(CN(C)C)C(=O)Nc1cccc(-c2cccc(-c3nc4ccccc4[nH]3)c2)c1` (stereo not given), 42%; for `CN(C)c1ccc(Br)c(Br)c1`, 17%.
On to `CCCCCN1CCC(CNS(=O)(=O)c2ccc(C(=O)Nc3cccc(C(F)(F)F)c3)cc2)CC1`, for which the inhibition was 13%.
In the case of `CN(C)CCN(C)Cc1ccc(-c2ccc(NS(=O)(=O)c3cccc4cccnc34)cc2)cc1`, the inhibition was 23%.
The figure for `O=C(NCC1CCC(C(=O)O)CC1)c1ccc(/C=C/C(=O)N2CCc3ccccc3C2c2ccc3c(c2)OCO3)cc1` (stereo not given) is 66% (active).
For `O=C(Nc1ccc([N+](=O)[O-])cc1)Nc1cc(C(F)(F)F)ccc1F` the value was 8%.
Consider `CN1CCN(c2ccnc3ccc(NC(=O)Nc4ccc(Br)cc4)cc23)CC1`, for which the inhibition was 12%.
For the molecule `COc1ccc(Nc2nccc(NCCNC(=O)Nc3cc(C)ccc3C)n2)cc1`, the inhibition was 10%.
For the molecule `CCOc1cc(NC(=O)Nc2ccnc3ccccc23)cc(OC)c1`, the inhibition was -7%.
For `NC(N)=NC(=O)Nc1cc(Cl)c(Cl)c(Cl)c1` the value was -2%.
The figure for `CC(C)(C)c1ccc(OCCCON2C(N)=NC(N)=NC2(C)C)cc1` is 77% (active); for `COc1cc(OC)cc(-c2nn(-c3ccc([N+](=O)[O-])cc3Cl)c(=S)n2CC2CCCO2)c1` (stereo not given) it is 5%.
`CN1CCN(c2ccnc3ccc(NC(=O)Cc4ccc5ccccc5c4)cc23)CC1`: the inhibition was 6%.
Consider `O=C(Nc1ccccc1)N(Cc1ccc(-c2ccc(CNC3CCCC3)cc2)cc1)C1CCN(Cc2ccccc2)CC1`, for which the inhibition is 34%.
Consider `CCCCN(CCCC)CCCCNc1c2ccc(Cl)cc2nc2ccc(OC)cc12`, for which the inhibition is 68% (active).
The figure for `CC(C)(CNC(=O)/C=C/c1ccc(Cl)c(Cl)c1)CNc1cc(=O)c2ccccc2[nH]1` is -4%.
For `CC(C)CNCc1ccc(-c2ccc(CNC3CCN(Cc4ccccc4)CC3)cc2)cc1` the value was 16%.
For `CCN(CC)CCNc1ccnc2[nH]c3ccc(C)cc3c12` the value was 9%; for `CN1CCN(c2ccnc3ccc(NC(=O)Nc4cccc(C#N)c4)cc23)CC1`, 11%; for `CC(O)C1CCCCN1C(=O)c1cccc(-c2cccc(-c3nc4ccc(C(F)(F)F)cc4[nH]3)c2)c1` (stereo not given), 32%.
